# NPC1 promoter act: activators of NPC1 promoter; actives 2.4% (n = 320,000); Potency, µM (highest dose often 9.22 µM), actives largely listed as activators; Huh7 NPC1 promoter luciferase reporter, 24 h; AID 485313; further: nearly all actives have a fitted effect of over 60% in size
#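 Readout is luciferase luminescence, reflecting NPC1 promoter activation in stably transfected Huh7 cells after 24 h compound exposure at 37 °C in reduced-serum medium with 10% FBS.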
# Rab9 promoter act: activators of Rab9 promoter; Potency, µM (doses to about 9.22 µM), usual class: activators; actives 2.8% (n = 320,000); AID 485297; Huh7 Rab9 promoter-luciferase reporter, luminescence, 24 h; further: nearly all actives have a fitted effect of over 60% in size
#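 Luminescence read-out: Huh7 cells stably expressing Rab9-luciferase, treated 24 h with compound at 37 °C, then lysed with luciferase reagent for 10 min at ambient before reading.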
# FLuc modulator: inhibits or activates purified firefly luciferase, miR-21 counter-screen. P08659. actives 6.9% (n = 360,000). Potency, µM (highest dose often 57.5 µM), actives largely listed as inhibitors. purified FLuc, Km substrates, luminescence inhibition; further: nearly all actives have a fitted effect of over 55% in size
# Target sequence (P08659 whole entry, looked up): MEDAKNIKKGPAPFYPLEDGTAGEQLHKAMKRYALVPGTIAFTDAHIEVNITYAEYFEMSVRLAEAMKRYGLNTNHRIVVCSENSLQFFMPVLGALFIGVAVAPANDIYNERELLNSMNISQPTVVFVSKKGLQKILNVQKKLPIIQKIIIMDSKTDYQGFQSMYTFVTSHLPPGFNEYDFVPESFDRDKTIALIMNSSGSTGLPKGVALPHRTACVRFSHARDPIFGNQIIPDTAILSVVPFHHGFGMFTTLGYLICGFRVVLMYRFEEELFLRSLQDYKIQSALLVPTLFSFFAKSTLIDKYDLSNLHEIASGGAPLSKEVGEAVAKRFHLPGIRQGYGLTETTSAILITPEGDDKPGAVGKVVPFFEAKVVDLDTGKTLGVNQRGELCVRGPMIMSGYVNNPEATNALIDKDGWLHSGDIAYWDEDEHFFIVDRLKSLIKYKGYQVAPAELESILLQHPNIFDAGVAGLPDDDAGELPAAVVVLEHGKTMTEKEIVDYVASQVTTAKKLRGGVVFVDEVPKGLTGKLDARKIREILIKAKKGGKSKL
#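 Purified P. pyralis luciferase (10nM final) with 10uM D-luciferin and 10uM ATP (Km levels) in 50mM Tris acetate pH 7.5, 10mM Mg acetate, 0.01% Tween-20, 0.05% BSA; qHTS 6-point titration, ~60 µM downward; luminescence read.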
# ELG1 genotox: induces genotoxicity in HEK293T cells with luciferase-tagged ELG1 | HEK293T ELG1-luciferase reporter, luminescence, 16 h | Potency, µM (series often up to 46 µM), actives largely listed as activators | actives 1.3% (n = 330,000); further: nearly all actives have a fitted effect of over 60% in size
#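 Reporter readout depends on ELG1 protein level, which increases with genetic stress. After 16 hr compound exposure at 37 °C, luciferase activity was quantified using ONE-Glo.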
# SMN2 splice enh: SMN2 splice variant enhancement | Potency, µM (doses to about 46.1 µM), most hits filed as activators | actives 2.8% (n = 210,000) | AID 1458 | HEK293 SMN2-luciferase splicing reporter, luminescence, 30-36 h; further: nearly all actives have a fitted effect of over 55% in size
#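 qHTS luciferase splicing reporter: luminescence rises when SMN2 exon 7 is included in transfected HEK293 cells. Compound exposure lasted 30-36 h at 37C, with 4.5 mM final sodium butyrate as control, followed by a ONE-Glo read.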
# Hits are given with their value; 0 = inactive; ? = inconclusive; - = no result shown; [ ] = another dose, or the depositor's remark. Shown are actives, neighbours in structure and some others; about 7.5% of the full set was active somewhere. The call rests on the fitted dose curve; in most records, active means well fitted curve in the direction sought with a large enough effect; inconclusive means small, poorly fitted or top-dose-only effect, or another doubt; inactive means no such curve, though single readings can be large; an effect the other way counts as inactive or inconclusive.
SMILES,NPC1 promoter act,Rab9 promoter act,FLuc modulator,ELG1 genotox,SMN2 splice enh
CCn1c(C)cc(C(=O)COC(=O)c2ccccc2[N+](=O)[O-])c1C,-,-,-,0,-
COc1ccc(-n2nc(C(=O)NCC(=O)N3CCN(c4ccccc4F)CC3)c3ccccc3c2=O)cc1,?,?,0.34µM,0,-
COc1ccc(-c2nc3c4ccccc4n(CC(=O)N4CCN(c5ccc(F)cc5)CC4)c(=O)n3n2)cc1,-,-,0,-,-
CC(C)OC(=O)CN1C(=O)S/C(=C/c2ccc(N3CCCCC3)o2)C1=O,0,0,21.3µM,0,0
CC(C)c1ccc(S(=O)(=O)/N=C2\C=C(NS(=O)(=O)c3ccccc3)C(=O)c3ccccc32)cc1,0,0,19µM,0,-
CCc1ccc(-c2nc(CCl)cs2)cc1,?,?,3.79µM,?,-
CCCC(=O)Nc1nc2ccc(OC)cc2s1,0.89µM,1.8µM,7.6µM,?,10µM
Cc1cc(C)c2c(N=NN3CCOCC3)[nH]nc2n1,0,0,0,0,0
Cc1ccc(-c2cc3nc(C)cc(C)n3n2)cc1,3.5µM,1.8µM,2.7µM,5.2µM,13µM
CCN(CC)c1ccc(/C=C2\C(=O)c3ccc(C(=O)O)cc3C2=O)cc1,0,0,0.379µM,?,0
COc1ccc2oc(C(=O)C3CC3)c(N)c2c1,?,?,13µM,?,?
Cc1cc(C)n2c(nc3ccccc32)c1C(=O)NN,0,0,0.38µM,0,-
Cc1csc(NC(=O)c2ccc3ccccc3n2)n1,0.5µM,1.1µM,1.1µM,?,-
O=C1c2cccc3cccc(c23)C(=O)N1CC1CCCO1 (configuration not stated),0,0,0,0,0
COc1ccc(C2=NCC(CSc3nccc(=O)[nH]3)S2)cc1 (configuration not stated),0,0,19µM,0,0
O=C(CSc1nnc(NC(=O)c2ccccc2)s1)NCc1ccco1,2.8µM,3.2µM,4.8µM,?,-
COc1ccc(-n2nc(C(=O)NCC(=O)N(C)Cc3ccccc3)c3ccccc3c2=O)cc1,0,0,16.9µM,0,-
O=C(/C(=C(\O)c1ccccc1)c1nc2ccccc2[nH]1)c1ccccc1,0,0,0,0,-
CCOC(=O)c1c(C)[nH]c(C2=NNC(=NC3CC3)SC2)c1C,?,?,0.6µM,0.58µM,0
CCC(=O)Nc1nc(-c2ccccc2)ns1,3.98µM,2µM,15.1µM,0,11.2µM
O=C(COC(=O)c1ccc(-n2cnnn2)cc1)c1ccc(Br)cc1,0,?,0,0,-
C/C(CC(=O)Nc1cccc(C(F)(F)F)c1)=N\NC(=O)c1cnccn1,0,0,0,0,-
CCc1c(C)nc2nncn2c1Nc1ccc(C)c(F)c1,-,-,0,-,0
FC(F)(F)c1ccc(-c2csc(-c3ccno3)n2)cc1,0,0,27µM,0,-
COc1ccc(/C=C2/NC(=O)N(CC(=O)Nc3cccc(C)c3)C2=O)cc1O,0,0,0,0,0
SMILES,NPC1 promoter act,Rab9 promoter act,FLuc modulator,ELG1 genotox,SMN2 splice enh
COc1ccc2c(c1OC)C(=O)N1c3ccccc3C(=O)OC21 (configuration not stated),-,-,-,-,0
Fc1ccccc1NC(=S)Nc1ccc(Br)cc1,0,0,?,0,-
COc1ccc(Cc2nc3ccc(C(=O)NCCCSC)cc3o2)cc1OC,?,?,16.9µM,0,-
CCCN1Cc2cccc(C(=O)Nc3ccccc3F)c2C1=O,-,-,0,-,0
CCOC(=O)c1ccc(NC(=O)CSc2nnc(NC(=O)c3ccc(S(=O)(=O)N4CCOCC4)cc3)s2)cc1,0,0,1.7µM,0,?
COc1ccc(C2=CC(=O)C[C@H](c3ccc(F)cc3)C2)c(OC)c1,0,0,0,0,-
O=C(Nc1nc2ccccc2s1)c1cnccn1,1.1µM,0.32µM,2.1µM,0.46µM,6.3µM
Cn1cc(Br)c(C(=O)Nc2sc3c(c2C(N)=O)CCC3)n1,0,0,11µM,0,0
N#CC(C(=O)Nc1ccccc1)=C1Nc2ccccc2N1,0,0,21.3µM,0,0
O=C(CSc1ncnc2sc3c(c12)CCCC3)c1ccco1,0,?,12µM,0,0
O=C(NCCSCc1ccco1)Nc1ccccc1,0,0,16.9µM,0,-
O=C(Nc1cccnc1)c1ccc2c(c1)C(=O)N(CC1CCCO1)C2=O (configuration not stated),0,0,0,0,0
Cc1ccn2cc(C(=O)Nc3cccc(C(=O)NC4CC4)c3)nc2c1,?,?,1.35µM,0,-
Cn1c(SCC(=O)NC2CC2)nnc1-c1cccs1,3.98µM,3.98µM,?,0,-
CC(C)c1ccc(/C=C/C(=O)N2CCOCC2)cc1,3.16µM,2.51µM,9.53µM,?,-
COc1ccc2nc(SCC(=O)O)nc(C)c2c1,0,0,0,0,0
O=C(COc1ccccc1F)Nc1ccc(-c2nc3ccccc3s2)cc1,0.89µM,0.63µM,-,-,-
CCOc1ccc(CNC(=O)C2CCN(S(=O)(=O)c3cn(C)cn3)CC2)cc1OC,-,-,0,-,-
CCOC(=O)C(=CNc1cccc(C)c1C)C(=O)OCC,0,0,?,0,0
O=C(Nc1nc(-c2nc3ccccc3s2)cs1)C1COc2ccccc2O1 (configuration not stated),0,0,19µM,0,25µM
Cc1cccc(C)c1Nc1nnc(SC(C)C(=O)Nc2c(C)n(C)n(-c3ccccc3)c2=O)s1 (configuration not stated),0,0,0,0,0
Cc1ccc(C(=O)Nc2sc3c(c2C(=O)NCc2ccco2)CCCC3)cc1,0,0,0,0,0
CCOc1ccc(C(=O)NCCn2cc(SCC(=O)Nc3ccccc3)c3ccccc32)cc1,-,-,?,-,0
COc1ccccc1CC(=O)Nc1ccc(-c2noc(COc3cccc(C)c3C)n2)cc1,0,0,0,0,0
Cc1cc2c(NC3CCCCC3)ncnc2s1,0,0,0,0,-
SMILES,NPC1 promoter act,Rab9 promoter act,FLuc modulator,ELG1 genotox,SMN2 splice enh
O=C(NCCn1cccn1)C1CCC(=O)N(CCc2ccccc2)C1 (configuration not stated),0,0,0,0,-
CCc1ccc(CNC(=O)Cn2nc(-c3ccc(Cl)cc3)ccc2=O)cc1,-,-,0,-,-
O=C(COc1ccc(F)cc1)Nc1ccc(OCc2cc(=O)n3ccsc3n2)cc1,-,-,0,-,0
O=C(O)CCC(=O)c1ccc(-c2ccccc2)cc1,0,?,8.49µM,0,0
CN(C)c1ccc(-c2ccc3c(=O)c4ccccc4n(C)c3c2)cn1,2.5µM,2.2µM,4.8µM,16µM,-
CCOC(=O)Nc1ccc(Cc2ccncc2)cc1,0,0,?,0,-
CN(C)Cc1nsc(N(C)C)n1,-,-,-,-,0[9.22 µM]
O=C(NCCOCCn1c(=O)oc2ccccc21)Nc1cccc(Cl)c1,-,-,0,-,0

# Source: PubChem (National Center for Advancing Translational Sciences (NCATS))
